GalR3 antagonist = human GalR3 antagonism | inhibition, % at 3 µM | 360,000 compounds, 0.44% hits | HEK293 GalR3-CNG cAMP membrane potential fluorescence; galR3 body fused to GalR1 C-terminus | AID 651719;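 active = inhibition above the screen-wide average plus 3 SD, cut at about 13% in these data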;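 also: forskolin and galanin both at EC90 stimulate the cells; cAMP rise reported by CNG channel membrane potential dye signal; 0% = forskolin plus galanin with DMSO and 100% = forskolin alone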
Target sequence (O60755 1-299 limits assumed): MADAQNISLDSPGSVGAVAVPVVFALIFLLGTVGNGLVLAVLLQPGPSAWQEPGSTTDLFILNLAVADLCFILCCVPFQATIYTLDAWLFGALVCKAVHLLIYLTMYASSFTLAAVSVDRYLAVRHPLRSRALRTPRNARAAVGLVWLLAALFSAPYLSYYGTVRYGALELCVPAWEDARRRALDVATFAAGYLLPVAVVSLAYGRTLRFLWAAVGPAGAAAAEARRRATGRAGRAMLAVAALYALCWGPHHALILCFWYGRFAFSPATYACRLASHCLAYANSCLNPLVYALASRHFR
NR2F2 inh = NR2F2 (human) inhibition, primary screen; P24468; HEK293T NGFI-A luciferase reporter, luminescence; inhibition, % at 8.6 µM; 370,000 compounds, 0.7% hits; AID 686940;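 active = inhibition above a per-plate cutoff, mean inhibition of test wells between control levels plus 3 SD, cut at about 38% in these data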;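 also: cells cotransfected with COUP-TFII expression vector driving the NGFI-A reporter; 0% = median of COUP-TF2 test wells and 100% = reporter-only cells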
SMARCA2 act = increases SMARCA2 function in MMTV reporter cells; MG213 cells, MMTV-luciferase reporter, dexamethasone, overnight; activation, % at 9.1 µM; 370,000 compounds, 1% hits; AID 652017; in the data active = activation above about 7.8%;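 also: 0% = vehicle wells and 100% = reference activator wells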
Cardio protect = modulators protecting cardiomyocytes from myocardial damage. H9c2 cardiomyocytes, H2O2 injury protection, ATPLite, 2 h. protection from H2O2 cell death, % at 20 µM. AID 588492. 360,000 compounds, 0.63% hits;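 active = compounds giving at least 50% protection of heart cells from peroxide-induced death in the single-dose screen, raw or plate-pattern-corrected value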;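 also: 0% = DMSO wells with peroxide and 100% = DMSO wells without peroxide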
Gli-Sufu antag = Gli-Sufu pathway antagonism; 340,000 compounds, 0.74% hits; Sufu-KO-LIGHT fibroblasts, Gli luciferase reporter luminescence; AID 588413; inhibition, % at 5 µM;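 active = inhibition above about 55%, limit read from the data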;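 also: 0% = DMSO-treated cells and 100% = wells with medium but no cells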
FXN GAA850 act = frataxin GAA850 promoter activation | AID 540364 | 360,000 compounds, 0.56% hits | HEK293 lucGAA850 FXN promoter luciferase reporter, 24 h; percent of 10 µM SAHA response | activation, % at 6 µM;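 active = activation above the average of all compounds screened plus 3 SD, cutoff fixed separately per campaign, cut at about 7.5% in these data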;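 also: 0% = DMSO wells and 100% = 10 µM SAHA wells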
GalR3 conf = GalR3 (human) antagonism, confirmation; shares compounds with GalR3 antagonist; HEK293 GalR3 CNG cAMP biosensor, membrane potential fluorescence; galR3 fused to GalR1 carboxy tail; challenged with forskolin and galanin at EC90; inhibition, % at 3 µM; 1,600 compounds, 59% hits;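 active = inhibition above the primary screen's cutoff, the mean inhibition of all screened compounds plus 3 SD, cut at about 13% in these data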;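 also: 0% = forskolin plus galanin and 100% = forskolin alone with DMSO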
CNG parental = acts as nonspecific agonist in parental HEK-CNG cells. HEK293-CNG parental cells, cAMP membrane potential fluorescence; normalised: DMSO wells 0%, forskolin wells 100%. shares compounds with GalR3 antagonist. activation, % at 3 µM. 1,600 compounds, 10% hits; in the data active = activation above about 1.3%
* hit, by the source's call; / = no result given. Most compounds without a hit are left out; they make up all but 3.4% or so of the library.

SMILES	GalR3 antagonist	NR2F2 inh	SMARCA2 act	Cardio protect	Gli-Sufu antag	FXN GAA850 act	GalR3 conf	CNG parental
COC(=O)CCCNC(=O)c1ccc(OC2CCN(CCc3ccccc3)CC2)cc1	0.6	9.5	-3.9	2.6	11.2	0.1	/	/
Cc1cc(NC(=O)c2ccc(Cn3nc(C)c(Br)c3C)o2)no1	-3.7	1.0	-1.2	11.0	/	-0.2	/	/
Cc1nc(C)n(CCNS(=O)(=O)c2ccc(C)c(C)c2)n1	17.6*	-1.4	-4.1	-1.9	26.3	0.3	-4.0	0.2
COCC(C)NS(=O)(=O)c1ccc(C(=O)NC(Cc2ccccc2)c2ccccc2)cc1 (centres undefined)	-9.9	24.1	-2.7	0.2	0.6	-6.0	/	/
CCC(C)[C@@H](CN)NCC1(c2ccccc2)CC1 (some centres undefined)	-6.6	-26.7	0.2	-0.7	-3.3	0.3	/	/
CNc1nc2c(N)ncnc2n1[C@H]1O[C@@H](CO)[C@H](O)[C@@H]1O	26.1*	-32.8	-2.1	2.1	-19.9	6.4	39.9*	0.3
COc1ccc(/C=N/NC(=O)C(C)Sc2ccccn2)cc1[N+](=O)[O-] (centres undefined)	19.3*	-4.7	-1.4	5.0	-5.9	-0.1	3.3	-0.1
CC(C)CCNC(=O)CN(C(=O)CCC(=O)Nc1nccs1)c1ccc2c(c1)OCCO2	-9.5	7.0	-4.6	2.3	0.4	-7.5	/	/
CCNC(=O)NC(=O)C(C)Oc1ccc(C(=O)OC)cc1 (centres undefined)	19.8*	-14.3	0.3	2.1	1.6	-0.4	6.1	0.2
Cc1cc(C)c(C#N)c(SCc2ccccc2[N+](=O)[O-])n1	4.3	-2.4	-5.8	-4.2	0.8	1.9	/	/
CCOc1ccc2nc(/N=C/c3c(C)[nH]n(-c4ccccc4)c3=O)sc2c1	0.9	-26.6	0.7	-7.5	-44.7	6.7	/	/
COc1ccc(OC)c(S(=O)(=O)N2CCCCC2C(=O)N2CCN(c3ccccn3)CC2)c1 (centres undefined)	14.2*	-4.4	-4.2	6.3	10.8	1.8	4.2	0.1
O=C(CSc1nc2ccccc2o1)Nc1ccc(N2CCOCC2)c(Cl)c1	92.0*	-13.8	-3.3	-21.1	-60.1	5.8	108.9*	-0.2
Cc1ccc2c(c1)C(CS(=O)(=O)NCc1ccccc1)NC2 (centres undefined)	/	-10.6	-1.5	/	/	/	/	/
OC(c1cccnc1)c1nc(-c2ccc3c(c2)OCO3)cs1 (centres undefined)	-8.0	-12.9	0.4	-0.8	/	1.4	/	/
COc1cccc2[nH]c3c(N4CCCC(C)C4)ncnc3c12 (centres undefined)	83.6*	-16.9	0.1	-6.9	-25.3	1.6	94.4*	0.8
O=C(O)/C=C/c1ccc(O)cc1	-3.2	-11.7	0.8	1.2	-24.4	1.1	/	/
Nc1[nH]n2c(=O)c3c(nc2c1N=Nc1ccccc1)CCCC3	61.4*	-0.6	-0.3	42.3	30.6	0.4	28.5*	0.0
Cn1c2ccccc2c2cnn(CC(=O)O)c(=O)c21	/	-14.0	-0.4	16.8	1.1	3.2	0.6	0.9
COc1cc(-c2nnc3sc(C4CCCCC4)nn23)cc(OC)c1OC	/	/	/	0.5	36.4	7.2	/	/
COc1cc(C2NC(=O)NC(C)=C2C(=O)OCc2ccc(C)cc2)cc(OC)c1O (centres undefined)	15.5*	8.8	1.2	-3.7	5.6	2.5	13.5*	0.0
Cc1ccc(S(=O)(=O)NCc2cccnc2)s1	12.8*	28.7	-0.7	5.1	0.6	1.3	3.3	-0.1
CS(=O)(=O)c1ncc(Cl)c(C(=O)Nc2ccc3ccccc3c2)n1	20.0*	-17.6	-14.4	-27.6	12.5	-4.2	-1.8	0.4
O=C(NCCOc1ccccc1)c1n[nH]c(=O)c2ccccc12	20.4*	-26.8	0.9	24.6	-4.2	-1.3	1.0	-0.2
